Compounds with a hit are over-represented: about 12% of the library has one in this group of screens.
Sfp inh = qHTS Assay for Inhibitors of Bacillus subtilis Sfp phosphopantetheinyl transferase (PPTase); 4'-phosphopantetheinyl transferase ffp (Bacillus subtilis), Q9F4F7; Biochemical Sfp PPTase activity, qHTS; Potency, µM, without a hit: largest response in the series, negative = inhibition, hits mostly inhibitors; 310,000 compounds, 3.5% hits; AID 1490, 2009;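 also: the enzyme is Sfp with the accession as filed and its product quenches rhodamine fluorescence; 0% = enzyme reaction without inhibitor and -100% = no enzyme wells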
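After 15 min at room temperature with compound, 15 nM Sfp received 5 uM rhodamine-CoA plus 12.5 uM BHQ-2-ybbR (50 mM Hepes pH 7.6, 10 mM MgCl2). Rate came from the fluorescence difference over 30 min, ex 525/em 598 nm.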
G9a block = qHTS Assay for Inhibitors of Histone Lysine Methyltransferase G9a. Histone-lysine N-methyltransferase EHMT2 (Homo sapiens), Q96KQ7. G9a H3K9 monomethylation, AlphaScreen, 2 h. Potency, µM (highest dose often 102 µM), for inactives: at the top dose activity, negative = inhibition, actives largely listed as inhibitors. 350,000 compounds, 8.8% hits. AID 504332, 2011; also: % is scaled to controls: 0 for no effect and ±100 for the full control effect; nearly all actives have a fitted effect of over 75% in size
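Chemiluminescent proximity detection of H3K9 monomethylation, read after 10 min bead incubation in the dark. Reaction: 20 nM G9a, 500 nM biotin-H3K9 peptide, 20 uM SAM cofactor, 2 h, room temperature, following 15 min enzyme-compound preincubation.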
BAZ2B inh = qHTS Assay for Inhibitors of BAZ2B; AlphaScreen BAZ2B-H3K14Ac peptide displacement; Potency, µM (series often up to 114 µM), inactives show at the highest dose activity change, negative = inhibition, hits mostly inhibitors; 360,000 compounds, 4.4% hits; Bromodomain adjacent to zinc finger domain protein 2B (Homo sapiens), Q9UIF8; also: % is scaled to controls: 0 for no effect and ±100 for the full control effect; nearly all actives have a fitted effect of over 60% in size
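BAZ2B 50 nM plus b-H3(5-23)K14Ac 50 nM, PBS pH 7.4/0.01% Tween-20, 30 min RT; compound added (max 110 uM), 30 min RT; streptavidin donor/Ni-chelate acceptor beads 10 ug/mL final, 20 min dark; AlphaScreen read.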
L3MBTL1 block = qHTS Assay for the Inhibitors of L3MBTL1; Lethal(3)malignant brain tumor-like protein 1 (Homo sapiens), Q9Y468; Potency, µM (titrated, usually from 57.1 µM), inactives show at the top dose activity, negative = inhibition, actives largely listed as inhibitors; AlphaScreen L3MBTL1–H3K9me1 peptide binding; 230,000 compounds, 0.66% hits; AID 485360, 2010; also: % is scaled to controls: 0 for no effect and ±100 for the full control effect; nearly all actives have a fitted effect of over 60% in size
Target sequence (Q9Y468 whole entry, looked up): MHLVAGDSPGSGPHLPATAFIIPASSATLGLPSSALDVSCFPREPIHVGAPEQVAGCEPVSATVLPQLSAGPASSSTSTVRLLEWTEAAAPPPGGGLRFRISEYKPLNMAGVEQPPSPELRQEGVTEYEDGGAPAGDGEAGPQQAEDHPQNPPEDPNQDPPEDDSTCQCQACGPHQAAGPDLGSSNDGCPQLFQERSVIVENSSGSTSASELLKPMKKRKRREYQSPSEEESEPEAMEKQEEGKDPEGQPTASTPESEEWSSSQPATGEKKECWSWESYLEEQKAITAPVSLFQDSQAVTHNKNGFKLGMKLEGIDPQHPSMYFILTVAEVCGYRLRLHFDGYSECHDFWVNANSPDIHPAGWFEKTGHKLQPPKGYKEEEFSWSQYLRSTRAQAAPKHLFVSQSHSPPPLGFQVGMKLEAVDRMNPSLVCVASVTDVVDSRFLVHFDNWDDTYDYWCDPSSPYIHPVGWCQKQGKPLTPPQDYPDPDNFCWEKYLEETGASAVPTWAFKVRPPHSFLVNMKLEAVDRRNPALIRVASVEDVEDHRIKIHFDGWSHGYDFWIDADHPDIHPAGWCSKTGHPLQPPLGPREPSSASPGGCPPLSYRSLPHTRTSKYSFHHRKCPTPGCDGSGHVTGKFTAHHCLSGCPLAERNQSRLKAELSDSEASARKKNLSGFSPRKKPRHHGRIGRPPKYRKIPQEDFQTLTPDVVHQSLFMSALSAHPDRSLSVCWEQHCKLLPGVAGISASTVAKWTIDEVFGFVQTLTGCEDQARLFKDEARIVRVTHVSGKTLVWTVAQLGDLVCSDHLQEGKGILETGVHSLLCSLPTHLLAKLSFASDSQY
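L3MBTL1 (50 nM) pre-complexed 30 min with biotinylated H3(1-15)K9me1 peptide (75 nM), then compounds added for 30 min at room temperature; AlphaScreen streptavidin donor/nickel chelate acceptor beads (10 ug/mL final) read after 30 min dark incubation.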
HP1b chromo inh = HTS for Inhibitors of HP1-beta Chromodomain Interactions with Methylated Histone Tails. Chromobox protein homolog 1 (Homo sapiens), P83916. AlphaScreen HP1-beta / biotin-H3K9me3 peptide binding. Potency, µM (series often up to 114 µM), without a hit: at the highest dose activity change, negative = inhibition, usual class: inhibitors. 390,000 compounds, 0.56% hits; also: nearly all actives have a fitted effect of over 70% in size
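AlphaScreen: HP1-beta (50 nM) preformed 30 min with biotin-H3(1-18)K9me3 peptide (50 nM) in PBS pH 7.4, 0.01% Tween-20. Compound added for 30 min at RT, then streptavidin donor/nickel chelate acceptor beads (10 ug/mL) for 30 min.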
JMJD2A Tudor inh = qHTS Assay for Inhibitors of JMJD2A-Tudor Domain. Lysine-specific demethylase 4A (Homo sapiens), O75164. AlphaScreen JMJD2A-Tudor / H3K4me3 peptide binding. Potency, µM (highest dose often 114 µM), for inactives: top-dose activity change, negative = inhibition, most hits filed as inhibitors. 390,000 compounds, 4.4% hits; also: % is scaled to controls: 0 for no effect and ±100 for the full control effect; nearly all actives have a fitted effect of over 50% in size
The depositor's hits bear a star; u = inconclusive; x = no result given; ! = not active in a repeat; [ ] = another dose, or the depositor's remark. Calls follow the shape of the dose curve; as a rule, active = well fitted curve in the direction sought with a large enough effect; inconclusive = small, poorly fitted or top-dose-only effect, or another doubt; inactive = no such curve, though single readings can be large; an effect the other way counts as inactive or inconclusive. Potency is read from the fitted curve at half-maximal effect.

SMILES	Sfp inh	G9a block	BAZ2B inh	L3MBTL1 block	HP1b chromo inh	JMJD2A Tudor inh
Cc1cccc(N2C(=O)NC(=O)/C(=C/c3ccc(-c4ccc(C(=O)O)c(Cl)c4)o3)C2=O)c1	44.7µM*	10µM*	-13.6%	x	x	x
COc1ccc(CNCCc2ccc3c(c2)OCO3)cc1Br	u	5.01µM*	50.1µM*	x	-14.9%	17.8µM*
O=C(Cc1ccccc1)N1CCN(CCCc2ccccc2)CC1	0.8%	u	56.2µM*	-1.0%	u	0.316µM*
O=C(OCC(=O)c1ccc([N+](=O)[O-])cc1)/C(=C\c1ccc(Cl)cc1)NC(=O)c1ccccc1	11.0%	u	-18.4%	3.7%	16.3%	-17.7%
O=C1NC(=O)N(CCC2=CCCCC2)C(=O)/C1=C\c1cccs1	50.1µM*	u	u	u	24.0%	u
CN1CCN(S(=O)(=O)c2ccc(C3CCCCC3)cc2)CC1	x	8.91µM*	6.9%	4.7%	-7.9%	89.1µM*
COc1ccc(/C=N/NC(=O)c2cccc([N+](=O)[O-])c2)cc1OC	7.1%	x	-15.4%	7.9%	43.3%	-6.5%
O=C1/C(=C\c2cc3c(cc2Br)OCO3)N2CCC1CC2	u	44.7µM*	-9.4%	12.9%	12.1%	-12.5%
COc1ccccc1CC(=O)N1CCN(CCc2ccccc2)CC1	7.7%	19.0%	-16.5%	3.2%	9.1%	-19.2%
CC(=O)Nc1ccc2c(c1)CC1(C(=O)N(C)C(=O)N(C)C1=O)C1CCCN21 (configuration not stated)	-12.5%	35.5µM*	-5.9%	3.4%	60.7%	-7.2%
C=CCSC1=N/C(=C\c2cc(OC)c3c(c2)OCO3)C(=O)S1	17.8µM*	16.6%[59 µM]	x	-0.4%	38.0%	u
O=C1c2ccccc2C(=O)c2ccccc21	21.5%	-0.4%[59 µM]	x	x	x	x
Brc1ccc2c(c1)C(OC1CN3CCC1CC3)c1ccccc1CS2 (configuration not stated)	-14.4%	15.8µM*	-37.2%	-11.3%	6.2%	-34.9%
O=c1[nH]c(O)c(C=Nc2ccccc2Sc2ccccc2)c(=O)[nH]1	15.7%	u	-10.1%	x	54.9%	-10.0%
CCOC(=O)c1ccc(N2C(=O)c3n[nH]c(-c4cccs4)c3C2c2ccc(Cl)cc2Cl)cc1 (configuration not stated)	x	-42.8%[59 µM]	x	x	14.7%	u
COc1cccc(CNCCc2ccc(F)cc2)c1	-8.8%	-19.1%	39.8µM*	x	4.4%	u
Cn1c(=O)oc2cc(S(=O)(=O)N3CCC(C(=O)N4CC=C(c5ccccc5)CC4)CC3)ccc21	4.6%	50.1µM*	-3.0%	x	34.3%	-15.2%
Cc1cc(/C=C2\C(=O)NC(=O)N(Cc3ccccc3)C2=O)c(C)n1C1CC1	-6.7%	x	-13.8%	-5.0%	16.5%	u
CC(C)Oc1ccc(CNC(=O)Oc2ccccc2)cc1	3.1%	u	-3.6%	-2.2%	24.3%	-13.1%
CCC1COC(Cn2cncn2)(c2ccc(Cl)cc2Cl)O1 (configuration not stated)	-22.6%	x	x	x	x	x
CP(=O)(Nc1ccc(Cl)cc1)c1nc2c(s1)CCCC2 (configuration not stated)	3.4%	39.8µM*	-18.6%	x	33.0%	-14.2%
Cc1ccc(C(O)(C(=O)NNC(=O)CN2CCN(C)CC2)c2ccc(C)cc2)cc1	-4.5%	u	-37.4%	-5.7%	16.7%	-4.0%
O=C1NO[C@@H]2CN[C@@H](C(=O)O)[C@H]12	-2.4%	x	x	x	x	x
C[C@@H]1O[C@H](O[C@@H]2C[C@@H](O)[C@]3(CO)[C@H]4[C@H](O)C[C@]5(C)[C@@H](C6=CC(=O)OC6)CC[C@@]5(O)[C@@H]4CC[C@]3(O)C2)[C@@H](O)[C@H](O)[C@H]1O	-4.8%	x	x	x	x	x
CC(C)=CC1C(C(=O)OCc2coc(Cc3ccccc3)c2)C1(C)C (configuration not stated)	-2.8%	17.2%[12.7 µM]	x	x	x	x
SMILES	Sfp inh	G9a block	BAZ2B inh	L3MBTL1 block	HP1b chromo inh	JMJD2A Tudor inh
Cc1cc(/C=C2/C(=O)NC(=O)N(c3ccc(Br)cc3)C2=O)c(C)n1C	6.0%	-4.3%	-8.4%	-5.1%	8.8%	-12.3%
CN1C(=O)N(C)C(=O)C2(Cc3cc(NC(=O)c4ccc(F)cc4)ccc3N3CCCC32)C1=O (configuration not stated)	-15.2%	x	16.7%	x	-18.4%[57 µM]	u
CN(Cc1ccc(OC(F)F)cc1)C(=O)c1ccccc1Sc1ccccc1C#N	x	x	x	x	47.4%	7.4%
O=Cc1ccc(O)c(O)c1	31.6µM*	u	56.2µM*	0.9%	27.8%	22.4µM*
CSCC[C@H](NC(=O)[C@H](Cc1ccccc1)NC(=O)CNC(=O)CNC(=O)[C@@H](N)Cc1ccc(O)cc1)C(=O)O	2.0%	45.0%[59 µM]	x	x	x	x
COc1cccc(CCNCc2c(F)cccc2F)c1	-11.5%	7.94µM*	39.8µM*	0.1%	u	u
C=CC[N+](C)(C)c1ccc(CCC(=O)CCc2ccc([N+](C)(C)CC=C)cc2)cc1	x	15.8µM*	-13.3%	-7.3%	29.4%	-3.6%
CCN1CC2(OC(=O)c3ccccc3NC(C)=O)CCC(OC)[C@]34C1[C@H](CC23)[C@@]1(O)C[C@H](OC)[C@H]2CC4C1(O)[C@H]2OC (some centres not stated)	-5.9%	x	x	x	x	x
CC1CCCC(NC(=O)COC(=O)c2cn(C)c3ccccc23)C1C (configuration not stated)	x	20.8%[12.7 µM]	4.0%	0.9%	49.5%	-6.4%
O=C1C=Cc2ccccc2C1=O	2.82µM*	8.91µM*	39.8µM*	-25.0%	x	x
COc1cccc(N2C(=O)/C(=C/c3ccc(C)o3)C(=O)NC2=S)c1	25.1µM*	4.47µM*	50.1µM*	x	u	22.4µM*
CC(C)(C)OC(=O)N1CC(O)CC1C(=O)OCC(=O)c1ccc(-c2ccccc2)cc1 (configuration not stated)	-11.1%	u	-33.0%	x	28.3%	u
Cc1[nH]c2ccccc2c1C1=CCNCC1	1.3%	50.1µM*	u	15.4%	-9.0%	u
Cc1ccc(N2CCN(CCc3ccccc3)CC2)cc1	-1.2%	u	50.1µM*	-3.8%	-14.4%	u
c1ccc2sc(C3(N4CCCC4)CCCCC3)cc2c1	8.6%	-3.9%[59 µM]	x	x	x	x
CCCC(Cn1cncn1)c1ccc(Cl)cc1Cl (configuration not stated)	6.9%	x	x	x	x	x
CCCOC(=O)c1cc2c(cn1)[nH]c1ccccc12	u	14.0%[59 µM]	x	x	x	x
COC(=O)[C@@H]1C[C@@]2(O)[C@H](O)[C@H](O)[C@H](O)C[C@H]2N1Cc1cccnc1	10.5%	x	x	x	x	x
CN1C(=O)C(=Cc2c(OCc3cnc(Cl)s3)ccc3ccccc23)C(=O)N(C)C1=O	u	u	u	-4.8%	39.6%	-1.7%
COc1cc(C(=O)Nc2ccc(Br)cc2C(=O)c2ccccc2Cl)cc(OC)c1OC	7.1%	-7.0%[59 µM]	1.8%	7.5%	11.2%	-19.7%

Assay outcomes (PubChem BioAssay)
